In PubChem BioAssay AID1159580 (chemical genetic matrix, 2015):
Values joined by “and” are separate entries in the source; they are usually repeats but may differ in a detail not shown here. Equal entries are not always repeated. About 2,000 (36%) of roughly 5,500 compounds were called active. Roughly 18% stayed inconclusive and do not appear here. Rule as the data show it: active = normalized growth mostly below about 0.91 (no sharp cut-off); inconclusive = no clear call, values can overlap the other calls; inactive = mostly above about 0.92. The list shows a part of the results.

Experiment: chemical genetic growth profiling, strain panel (AID 1159580);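 also: tested at 20 µM; growth read once vehicle control cultures reached saturation at 30 °C; 1 = growth at the plate median or of vehicle wells; lower values mean less growth of the strain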
Conditions: S. cerevisiae deletion strains, growth OD

Measured: normalized growth

CN1CCC(=C2c3ccccc3CC(=O)c3sccc32)CC1
inactive: locus YAL013W, strain DEP1, active compounds read low 1.01 | locus YAL021C, strain ccr4, active compounds read low 0.985 | locus YAL026C, strain drs2, active compounds read low 0.981 | locus YAL030W, strain snc1, active compounds read low 0.975 | locus YAL040C, strain CLN3, active compounds read low 0.992 | locus YBL061C, strain skt5, active compounds read low 0.981 | locus YBR009C, strain hhf1, active compounds read low 1.02 | locus YBR021W, strain FUR4, active compounds read low 1.01 | locus YBR023C, strain chs3, active compounds read low 0.986 | locus YBR171W, strain sec66, active compounds read low 0.964 | locus YBR229C, strain ROT2, active compounds read low 0.999 | locus YBR231C, strain swc5, active compounds read low 0.964 | locus YBR279W, strain paf1, active compounds read low 0.994 | locus YCL011C, strain gbp2, active compounds read low 0.989 | locus YCL016C, strain dcc1, active compounds read low 1.04 | locus YCL029C, strain bik1, active compounds read low 1.02 | locus YCL061C, strain MRC1 (second series), active compounds read low 1 | locus YCL069W, strain vba3, active compounds read low 0.983 | locus YCR088W, strain abp1, active compounds read low 0.973 | locus YDL005C, strain med2, active compounds read low 0.991 | locus YDL035C, strain GPR1, active compounds read low 1.02 | locus YDL040C, strain nat1, active compounds read low 0.984 | locus YDL074C, strain BRE1, active compounds read low 1.02 | locus YDL101C, strain DUN1, active compounds read low 1.02 | locus YDL134C, strain PPH21, active compounds read low 1.01 | locus YDL185W, strain tfp1, active compounds read low 1.01 | locus YDL192W, strain arf1, active compounds read low 1.01 | locus YDR001C, strain nth1, active compounds read low 0.957 | locus YDR069C, strain doa4, active compounds read low 0.954 | locus YDR101C, strain arx1, active compounds read low 1.01 | locus YDR137W, strain rgp1, active compounds read low 0.974 | locus YDR150W, strain NUM1, active compounds read low 1 | locus YDR159W, strain sac3, active compounds read low 1.03 | locus YDR162C, strain NBP2, active compounds read low 1.01 | locus YDR195W, strain ref2 0.895 | locus YDR297W, strain sur2, active compounds read low 0.982 | locus YDR318W, strain mcm21, active compounds read low 1.02 | locus YDR334W, strain swr1, active compounds read low 0.928 | locus YDR335W, strain msn5, active compounds read low 0.977 | locus YDR363W, strain ESC2, active compounds read low 0.985 | locus YDR388W, active compounds read low 1.01 | locus YDR392W, strain spt3, active compounds read low 1.04 | locus YDR502C, strain sam2, active compounds read low 1.01 | locus YEL003W, strain gim4, active compounds read low 0.986 | locus YEL037C, strain rad23, active compounds read low 0.99 | locus YEL061C, strain CIN8 (second series), active compounds read low 0.966 | locus YEL061C, strain CIN8, active compounds read low 1.01 | locus YER002W, strain NOP16, active compounds read low 0.993 | locus YER015W, strain faa2, active compounds read low 1.01 | locus YER016W, strain bim1, active compounds read low 1 | locus YER110C, active compounds read low 1.01 | locus YER111C, strain swi4, active compounds read low 0.972 | locus YER155C, strain BEM2 (second series), active compounds read low 0.927 | locus YER155C, strain BEM2, active compounds read low 1 | locus YER167W, strain BCK2, active compounds read low 1 | locus YFR010W, strain ubp6, active compounds read low 0.958 | locus YGL078C, strain dbp3, active compounds read low 1.01 | locus YGL086W, strain mad1, active compounds read low 0.994 | locus YGL167C, strain pmr1, active compounds read low 0.964 | locus YGL173C, strain kem1, active compounds read low 0.984 | locus YGL227W, strain vid30, active compounds read low 0.984 | locus YGL240W, strain doc1, active compounds read low 0.957 | locus YGL248W, strain PDE1, active compounds read low 1.01 | locus YGL253W, strain hxk2, active compounds read low 1 | locus YGR078C, strain PAC10, active compounds read low 1.01 | locus YGR135W, strain pre9, active compounds read low 1 | locus YGR229C, strain SMI1, active compounds read low 0.999 and 0.99 | locus YGR252W, strain gcn5, active compounds read low 0.962 | locus YHR013C, strain ard1, active compounds read low 0.971 | locus YHR027C, strain rpn1, active compounds read low 0.992 | locus YHR030C, strain SLT2, active compounds read low 1.01 and 1.04 | locus YHR079C, strain IRE1 (second series), active compounds read low 1.02 | locus YHR079C, strain IRE1, active compounds read low 1.03 | locus YHR094C, strain hxt1, active compounds read low 1.01 | locus YHR129C, strain ARP1, active compounds read low 1 | locus YHR142W, strain chs7, active compounds read low 0.99 | locus YHR200W, strain rpn10, active compounds read low 1.02 | locus YIL066C, strain RNR3, active compounds read low 1.01 | locus YIL073C, strain SPO22, active compounds read low 1.06 | locus YIL125W, strain kgd1, active compounds read low 0.998 | locus YIR030C, strain dcg1, active compounds read low 1.01 | locus YJL092W, strain hpr5, active compounds read low 0.977 | locus YJL095W, strain BCK1 (second series), active compounds read low 0.973 | locus YJL095W, strain BCK1, active compounds read low 1.02 | locus YJL115W, strain asf1, active compounds read low 0.953 | locus YJL129C, strain trk1, active compounds read low 0.969 | locus YJL134W, strain LCB3, active compounds read low 1.01 | locus YJL154C, strain vps35, active compounds read low 0.968 | locus YJL164C, strain tpk1, active compounds read low 1.02 | locus YJL166W, strain qcr8, active compounds read low 0.95 | locus YJL168C, strain set2, active compounds read low 1.01 | locus YJL187C, strain SWE1 (second series), active compounds read low 1.02 | locus YJR043C, strain POL32, active compounds read low 1.02 | locus YJR066W, strain TOR1, active compounds read low 0.989 | locus YJR075W, strain HOC1, active compounds read low 1.01
